Experimental findings from PubChem BioAssay (NCI) are described below.

Some test systems named below: NCI-H23 lung; NCI-H226 lung; NCI-H322M lung; HOP-62 NSCLC; NCI-H460 lung; HOP-92 NSCLC; NCI-H522 lung; A549/ATCC NSCLC; 786-0 renal; COLO 205 colon; DU-145 prostate; K-562 leukemia; MALME-3M melanoma; MDA-MB-231 breast; SF-268 CNS; SF-295 CNS; SF-539 CNS; UACC-257 melanoma; M14 melanoma.
What all share (assay): NCI-60 one-dose screen, 48 h (100 = growth as untreated, 0 = no growth, -100 = all killed)
What all share (settings): 10 µM unless noted

About 83,000 compounds went through this panel and 20% of them were active in at least one assay; those are over-represented in the sample as a whole.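 Step 1: grow cells in 96-well plates. Step 2: add test compound at a single concentration. Step 3: incubate 48 h. Step 4: record percent growth.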 Values without a mark were called inactive. The source made the active and inactive calls. The calls were made as follows: active = growth percent below 10; inactive = the rest.

In the case of `COc1cc(-c2nc3sccn3c2-c2ccnc(NCCNS(=O)(=O)c3ccc(F)cc3)n2)ccc1F`, the growth in the test on NCI-H23 lung was 13%; in the test on NCI-H226 lung, 3.23% (active); in the test on NCI-H322M lung, 29.7%; in the test on HOP-62 NSCLC it was 32.3%; with NCI-H460 lung, 13.6%; with HOP-92 NSCLC it was 18.8%. Also, the growth in the test on NCI-H522 lung was -6.6% (active); with A549/ATCC NSCLC it was 5.95% (active); in the test on 786-0 renal it was 30.9%; with COLO 205 colon, 5.45% (active); with DU-145 prostate it was 19.6%; with K-562 leukemia, 5.81% (active). Besides, the growth was -34.2% (active) in the test on MALME-3M melanoma; 22.3% with MDA-MB-231 breast; 19% in the test with SF-268 CNS; 4.27% (active) with SF-295 CNS; 31.2% in the test with SF-539 CNS; -12.7% (active) in the test on UACC-257 melanoma. The growth in the test with M14 melanoma was 9.49% (active).

Consider `COc1nccnn1`, for which the growth is 107% in the test with NCI-H23 lung; 96.2% in the test with NCI-H226 lung; 91% with NCI-H322M lung; 114% with HOP-62 NSCLC; 122% with NCI-H460 lung; 69.5% in the test with HOP-92 NSCLC. The growth with NCI-H522 lung is 109%; in the test on A549/ATCC NSCLC it was 102%; with 786-0 renal it was 104%; in the test with COLO 205 colon, 112%; with DU-145 prostate it was 96.2%; with K-562 leukemia it was 80.7%. Also, the growth with MALME-3M melanoma was 120%; in the test on MDA-MB-231 breast, 110%; in the test on SF-268 CNS, 114%; with SF-295 CNS it was 136%; in the test with SF-539 CNS it was 104%; in the test with UACC-257 melanoma, 109%. Besides, the growth with M14 melanoma is 108%.

Take `COc1cc(NCC(C)(O)CN(CC(C)C)CC(C)C)c2nc(C)ccc2c1` (stereo not drawn): the growth is 79.7% in the test on NCI-H23 lung; 74.1% with NCI-H226 lung; 89.3% in the test on NCI-H322M lung; 92.5% in the test with HOP-62 NSCLC; 101% in the test on NCI-H460 lung; 79.8% in the test on HOP-92 NSCLC. Besides, the growth with NCI-H522 lung is 77.6%; in the test with A549/ATCC NSCLC, 91%; in the test with 786-0 renal, 86.6%; with COLO 205 colon it was 79.5%; with DU-145 prostate, 110%; with K-562 leukemia it was 67.4%. Besides, the growth with MALME-3M melanoma was 94%; with MDA-MB-231 breast, 69.5%; in the test on SF-268 CNS, 93.7%; in the test on SF-295 CNS, 83.3%; with SF-539 CNS it was 96.1%; in the test on UACC-257 melanoma, 93.1%. For the same molecule, the growth with M14 melanoma is 91.5%.

Consider `CS(=O)(=O)c1ccc(-c2cc3c(oc2=O)-c2ccccc2OC3O)cc1` (stereo not drawn), for which the growth in the test with NCI-H23 lung is 90.3%; in the test with NCI-H226 lung, 74.7%; with NCI-H322M lung, 107%; in the test with HOP-62 NSCLC, 94.9%; in the test on NCI-H460 lung, 91.7%; in the test on HOP-92 NSCLC it was 38.1%. The growth with NCI-H522 lung is 92.7%; in the test with A549/ATCC NSCLC, 104%; in the test with 786-0 renal, 88.7%; in the test on COLO 205 colon, 114%; in the test on DU-145 prostate, 87.1%; in the test with K-562 leukemia it was 81%. The growth was 101% in the test with MALME-3M melanoma; 98.7% with MDA-MB-231 breast; 96.6% with SF-268 CNS; 75.7% with SF-295 CNS; 90.2% in the test with SF-539 CNS; -3.93% (active) with UACC-257 melanoma. Further, in the test on M14 melanoma, the growth is 101%.

Turning to `Cc1cccc(Oc2ccc(Nc3ncnc4ccc(NC(=O)CN(C)C)cc34)cc2Cl)c1`, the growth in the test with NCI-H23 lung is 78.4%; with NCI-H226 lung, 93.1%; in the test with NCI-H322M lung, 17.4%; with HOP-62 NSCLC it was 59.3%; in the test with NCI-H460 lung it was 0.249% (active); in the test on HOP-92 NSCLC, 23.5%. Moreover, the growth is 30% with NCI-H522 lung; 40.4% in the test with A549/ATCC NSCLC; 47.9% in the test with 786-0 renal; -15.8% (active) in the test with COLO 205 colon; 34.5% in the test with DU-145 prostate; -8.94% (active) with K-562 leukemia. In addition, the growth was 25.9% with MALME-3M melanoma; 41.1% in the test with MDA-MB-231 breast; 54.8% with SF-268 CNS; 58.4% in the test with SF-295 CNS; 59.9% in the test with SF-539 CNS; 81.8% in the test with UACC-257 melanoma. The growth in the test with M14 melanoma is -77.1% (active).

As to `COc1ccc(Cn2nc3c(c2-c2cc(OC)c(OC)c(OC)c2)-c2oncc2CC3)cc1`, the growth in the test on NCI-H23 lung was 79.8%; in the test on NCI-H226 lung it was 106%; in the test on NCI-H322M lung it was 99%; in the test with HOP-62 NSCLC, 96.7%; with NCI-H460 lung it was 107%; with HOP-92 NSCLC, 78.2%. For the same molecule, the growth was 12.7% in the test with NCI-H522 lung; 95.2% with A549/ATCC NSCLC; 85.1% with 786-0 renal; 99.1% in the test on COLO 205 colon; 105% in the test on DU-145 prostate; 39.9% in the test on K-562 leukemia. The growth with MALME-3M melanoma was 93.7%; in the test on MDA-MB-231 breast it was 65.8%; in the test with SF-268 CNS, 96.7%; in the test with SF-295 CNS, 77.2%; in the test on SF-539 CNS it was 89.1%; with UACC-257 melanoma it was 104%. Besides, the growth in the test with M14 melanoma is 84.6%.

With `CCCCc1ccc(Nc2nnc(SCC(=O)NC(=O)NCC)s2)cc1`, the growth in the test with NCI-H23 lung was 97.3%; in the test on NCI-H226 lung, 95.7%; in the test on NCI-H322M lung, 81.5%; in the test with HOP-62 NSCLC it was 96%; in the test with NCI-H460 lung, 102%; in the test with HOP-92 NSCLC, 61.4%. The growth in the test on NCI-H522 lung was 87.7%; in the test on A549/ATCC NSCLC, 109%; with 786-0 renal, 95.9%; in the test with COLO 205 colon, 202%; in the test on DU-145 prostate, 104%; with K-562 leukemia, 91.6%. The growth in the test with MALME-3M melanoma was 97.2%; in the test on MDA-MB-231 breast it was 88.1%; with SF-268 CNS it was 92.4%; in the test with SF-295 CNS it was 110%; in the test with SF-539 CNS it was 96.4%; in the test on UACC-257 melanoma, 113%. For the same molecule, in the test on M14 melanoma, the growth was 107%.
